Test results published in ChEMBL document CHEMBL3433997, “St. Jude Leishmania screening dataset” (2016).

The compounds below were run against Glucose transporter (Leishmania mexicana) (UniProt O61059) (assay: ST_JUDE_LEISH: Cytotoxicity at 2uM final concentration against transgenic Leishmania Mexicana promastigotes LmGT2 that are glucose transport deficient and complemented with the L. Mexicana glucose transporter 2. Activity is measured by DNA content using SYBR green in vitro).
Format: functional
With `O=C(c1ccccc1[N+](=O)[O-])N(Cc1ccccc1)c1ccccn1` the inhibition was 6.57%.
`COc1cc(-n2c(CN3CCCC3)nc3cc(-c4ccc(Cl)cc4)sc3c2=O)ccc1OCCN1CCCC1` was tested, and the inhibition was 0.37%.
`COc1cc(Cc2cnc(N)nc2N)c2c(c1OC)OC(C)(C)C=C2` showed an inhibition of 4.87%.
Compound `COc1cccc(C(=O)Nc2nc3c(s2)CCN(Cc2ccccc2N2CCNCC2)CC3)c1` has an inhibition of 10.7%.
`CC(C)c1cc(Oc2c(I)cc(CCNC(=N)N)cc2I)ccc1O` was tested, and the inhibition was -2.44%.
With `CC[C@H]1CN(Cc2ccccc2Br)CC[C@H]1CCCc1ccnc2ccc(O)cc12` the inhibition was 2.43%.
`O=C(Nc1ccc2c(c1)CCC2)c1cccc(N2CCN(c3ccncc3)CC2)c1` showed an inhibition of 1.58%.
Work on `COc1ccc(-c2onc(C(F)(F)F)c2-c2ccc(Br)cc2)c(O)c1` yielded an inhibition of 1.56%.
With `O=[N+]([O-])c1ccc(C=NNc2nc(Nc3ccccc3)nc(Nc3ccccc3)n2)o1` the inhibition was 2.58%.
With `CC(C)C[C@H](NC(=O)c1ccc(OCCN2CCOCC2)cc1)C(=O)N[C@H](/C=N/NC(=O)c1ccccc1)CCc1ccccc1` the inhibition was 2.03%.
Work on `COc1cc(Nc2nccc(N3CCC(NS(=O)(=O)c4ccc(NC(C)=O)cc4)CC3)n2)cc(OC)c1OC` yielded an inhibition of -0.12%.
In the case of `CN1CCN(c2ccc(-c3nc4ccc(OCc5cc(Cl)cc(Cl)c5)c(C(N)=O)c4[nH]3)cc2)CC1`, the inhibition is reported as 0.86%.
`Cc1cccc(-c2cc3cc(Nc4ccnc5cc(-c6nccs6)ccc45)ccc3[nH]2)c1` gave an inhibition of 1.12%.
With `Clc1cc(Nc2ncnc3sc(C#Cc4ncc[nH]4)cc23)ccc1OCc1ccccn1` the inhibition was -0.27%.
`CS(=O)(=O)c1ccc2c(c1)CCN(CCC1CCC(NC(=O)C(=Cc3cccc(C#N)c3)c3ccc(-c4ccccc4)cc3)CC1)CC2` (stereo not drawn) was tested, and the inhibition was 1.15%.
Work on `Cc1ccc(CNC(=O)[C@H](Cc2ccccc2)Nc2cc(C)nc(NCCc3ccc(F)cc3)n2)cc1` yielded an inhibition of 10.6%.
Work on `COc1cc(C(=O)N2CCOC(CCN3CCC[C@H]3C(=O)Nc3ccccc3)(c3ccc(Cl)c(Cl)c3)C2)cc(OC)c1OC` (stereo partly drawn) yielded an inhibition of 2.89%.
Compound `COc1cccc(NC(=O)COc2ccc(C(=O)Nc3nc4ccccc4[nH]3)cc2)c1` has an inhibition of -1.7%.
`O=C(N[C@@H](Cc1ccccc1)[C@H](O)CNC1CCOCC1)c1cc(C2CCCC2)cc(N2CCCCS2(=O)=O)c1` showed an inhibition of 4.01%.
In the case of `CN(CCc1ccccn1)c1cccc2c1nc(-c1cccnc1)n2CCNCc1ccccc1`, the inhibition is reported as 11.3%.
In the case of `COc1ccc(C(C(=O)NC2CCN(C[C@H](O)c3ccnc4ccc(OC)cc34)CC2)N2CCN(c3ccc([N+](=O)[O-])cc3)CC2)cc1` (stereo partly drawn), the inhibition is reported as 2.85%.
In the case of `CN(C)CCCNCc1ccc(-c2ccc(CNCCOc3ccccc3)cc2)cc1`, the inhibition is reported as 2.46%.
In the case of `COc1cc2nc(NCC3CCCCC3)nc(NCc3ccccc3)c2cc1OC`, the inhibition is reported as 0.32%.
